# Assay results published in ChEMBL document CHEMBL2218924, “A broad activity screen in support of a chemogenomic map for kinase signalling research and drug discovery” (Biochem J, 2013).
# How the values were obtained:
# [1] = target: T1, Serine/threonine-protein kinase 17A (Homo sapiens) (UniProt Q9UEE5); settings: at 10 µM
# T1 sequence (whole entry): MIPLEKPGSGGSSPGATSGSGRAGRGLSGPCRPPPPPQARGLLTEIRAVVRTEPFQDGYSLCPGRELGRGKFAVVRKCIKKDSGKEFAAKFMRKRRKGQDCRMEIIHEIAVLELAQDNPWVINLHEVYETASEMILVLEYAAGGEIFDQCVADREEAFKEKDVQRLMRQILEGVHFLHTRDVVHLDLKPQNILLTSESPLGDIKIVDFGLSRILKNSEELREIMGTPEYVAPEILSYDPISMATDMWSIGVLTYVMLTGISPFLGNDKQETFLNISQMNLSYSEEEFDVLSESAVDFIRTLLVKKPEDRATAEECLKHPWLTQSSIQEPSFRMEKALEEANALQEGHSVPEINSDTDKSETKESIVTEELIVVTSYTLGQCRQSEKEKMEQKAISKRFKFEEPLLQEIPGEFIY
# [2] = target: T2, Ephrin type-A receptor 1 (Homo sapiens) (UniProt P21709); settings: at 10 µM
# T2 sequence (whole entry): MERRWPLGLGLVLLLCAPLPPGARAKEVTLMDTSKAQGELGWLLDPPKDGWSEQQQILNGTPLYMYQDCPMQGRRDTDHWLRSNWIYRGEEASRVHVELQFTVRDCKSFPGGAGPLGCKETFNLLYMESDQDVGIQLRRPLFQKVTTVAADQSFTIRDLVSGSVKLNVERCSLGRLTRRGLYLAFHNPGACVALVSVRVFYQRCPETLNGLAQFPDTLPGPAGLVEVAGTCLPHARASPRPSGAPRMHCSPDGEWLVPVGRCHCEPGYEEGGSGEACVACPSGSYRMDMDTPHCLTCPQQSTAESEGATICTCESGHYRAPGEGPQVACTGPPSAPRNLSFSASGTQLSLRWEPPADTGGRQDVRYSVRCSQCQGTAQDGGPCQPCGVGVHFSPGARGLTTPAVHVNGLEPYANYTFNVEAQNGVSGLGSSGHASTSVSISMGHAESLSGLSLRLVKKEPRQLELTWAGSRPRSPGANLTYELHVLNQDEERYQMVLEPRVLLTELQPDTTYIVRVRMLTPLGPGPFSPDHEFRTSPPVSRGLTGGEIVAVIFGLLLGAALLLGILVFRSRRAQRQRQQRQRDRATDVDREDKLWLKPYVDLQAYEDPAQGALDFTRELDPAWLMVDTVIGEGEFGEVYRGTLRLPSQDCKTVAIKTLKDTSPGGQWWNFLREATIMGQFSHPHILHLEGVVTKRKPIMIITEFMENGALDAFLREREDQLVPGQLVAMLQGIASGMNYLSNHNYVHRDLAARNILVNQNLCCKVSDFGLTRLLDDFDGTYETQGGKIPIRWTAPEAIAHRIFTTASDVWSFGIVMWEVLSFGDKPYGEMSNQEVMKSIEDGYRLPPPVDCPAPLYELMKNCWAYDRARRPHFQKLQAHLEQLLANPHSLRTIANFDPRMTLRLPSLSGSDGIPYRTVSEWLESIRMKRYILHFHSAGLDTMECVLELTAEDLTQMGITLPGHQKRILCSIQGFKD
# [3] = target: Ephrin type-A receptor 2 (Homo sapiens) (UniProt P29317); settings: at 1 µM
# Sequence of Ephrin type-A receptor 2 (Homo sapiens) (P29317 whole entry): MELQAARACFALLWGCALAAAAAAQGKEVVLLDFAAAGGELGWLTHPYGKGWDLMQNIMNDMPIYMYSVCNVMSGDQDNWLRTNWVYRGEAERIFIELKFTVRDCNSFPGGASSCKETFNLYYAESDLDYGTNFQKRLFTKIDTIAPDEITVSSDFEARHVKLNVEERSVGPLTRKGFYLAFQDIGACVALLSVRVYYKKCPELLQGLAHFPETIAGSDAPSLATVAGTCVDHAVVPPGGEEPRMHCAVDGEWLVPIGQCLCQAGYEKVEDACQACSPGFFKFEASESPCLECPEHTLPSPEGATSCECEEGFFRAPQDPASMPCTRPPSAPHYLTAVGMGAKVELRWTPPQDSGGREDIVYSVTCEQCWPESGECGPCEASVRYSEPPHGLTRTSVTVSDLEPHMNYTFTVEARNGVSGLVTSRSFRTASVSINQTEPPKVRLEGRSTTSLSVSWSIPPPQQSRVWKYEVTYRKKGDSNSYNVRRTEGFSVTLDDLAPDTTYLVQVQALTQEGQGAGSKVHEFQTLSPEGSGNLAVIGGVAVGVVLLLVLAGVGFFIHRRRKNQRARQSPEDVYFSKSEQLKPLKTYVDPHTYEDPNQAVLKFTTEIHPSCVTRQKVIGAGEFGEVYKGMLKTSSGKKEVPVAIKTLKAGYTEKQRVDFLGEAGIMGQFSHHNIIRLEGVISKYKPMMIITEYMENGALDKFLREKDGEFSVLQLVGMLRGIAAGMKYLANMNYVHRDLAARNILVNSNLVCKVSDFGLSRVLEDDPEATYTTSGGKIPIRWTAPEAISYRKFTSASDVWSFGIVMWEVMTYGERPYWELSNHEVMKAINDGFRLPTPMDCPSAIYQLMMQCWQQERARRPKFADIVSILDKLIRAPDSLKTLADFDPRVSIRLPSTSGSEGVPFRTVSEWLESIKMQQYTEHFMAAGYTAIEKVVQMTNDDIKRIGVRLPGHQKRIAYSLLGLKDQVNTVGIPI
# [4] = target: Ephrin type-A receptor 2 (Homo sapiens) (UniProt P29317); settings: at 10 µM
# [5] = target: T3, Ephrin type-A receptor 3 (Homo sapiens) (UniProt P29320); settings: at 1 µM
# T3 sequence (whole entry): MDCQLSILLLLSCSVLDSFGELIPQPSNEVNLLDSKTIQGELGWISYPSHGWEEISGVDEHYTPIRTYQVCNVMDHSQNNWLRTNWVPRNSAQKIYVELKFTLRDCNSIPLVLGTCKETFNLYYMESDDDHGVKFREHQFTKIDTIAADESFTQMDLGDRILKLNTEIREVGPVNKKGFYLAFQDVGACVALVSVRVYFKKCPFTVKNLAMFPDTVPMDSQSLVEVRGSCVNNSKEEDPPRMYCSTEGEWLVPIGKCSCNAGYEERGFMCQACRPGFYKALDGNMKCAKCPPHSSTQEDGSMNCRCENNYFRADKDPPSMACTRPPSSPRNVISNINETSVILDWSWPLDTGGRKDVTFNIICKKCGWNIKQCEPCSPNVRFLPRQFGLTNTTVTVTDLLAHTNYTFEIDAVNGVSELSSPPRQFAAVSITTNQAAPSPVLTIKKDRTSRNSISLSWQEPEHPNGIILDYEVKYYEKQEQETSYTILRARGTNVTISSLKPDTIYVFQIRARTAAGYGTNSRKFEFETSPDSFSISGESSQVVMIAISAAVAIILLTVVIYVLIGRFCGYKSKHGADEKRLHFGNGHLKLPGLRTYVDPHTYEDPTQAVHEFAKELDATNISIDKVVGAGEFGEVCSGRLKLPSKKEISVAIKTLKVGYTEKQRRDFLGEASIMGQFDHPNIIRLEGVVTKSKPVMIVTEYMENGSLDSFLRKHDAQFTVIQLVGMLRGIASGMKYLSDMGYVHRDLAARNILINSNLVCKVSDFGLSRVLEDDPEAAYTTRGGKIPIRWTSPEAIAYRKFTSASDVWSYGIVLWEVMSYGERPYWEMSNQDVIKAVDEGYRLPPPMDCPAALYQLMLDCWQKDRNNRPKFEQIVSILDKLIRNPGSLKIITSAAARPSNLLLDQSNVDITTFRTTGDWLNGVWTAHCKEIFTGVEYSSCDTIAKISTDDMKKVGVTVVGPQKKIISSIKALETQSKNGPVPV
# [6] = target: T3, Ephrin type-A receptor 3 (Homo sapiens); settings: at 10 µM
# [7] = target: Ephrin type-A receptor 4 (Homo sapiens) (UniProt P54764); settings: at 10 µM
# Sequence of Ephrin type-A receptor 4 (Homo sapiens) (P54764 whole entry): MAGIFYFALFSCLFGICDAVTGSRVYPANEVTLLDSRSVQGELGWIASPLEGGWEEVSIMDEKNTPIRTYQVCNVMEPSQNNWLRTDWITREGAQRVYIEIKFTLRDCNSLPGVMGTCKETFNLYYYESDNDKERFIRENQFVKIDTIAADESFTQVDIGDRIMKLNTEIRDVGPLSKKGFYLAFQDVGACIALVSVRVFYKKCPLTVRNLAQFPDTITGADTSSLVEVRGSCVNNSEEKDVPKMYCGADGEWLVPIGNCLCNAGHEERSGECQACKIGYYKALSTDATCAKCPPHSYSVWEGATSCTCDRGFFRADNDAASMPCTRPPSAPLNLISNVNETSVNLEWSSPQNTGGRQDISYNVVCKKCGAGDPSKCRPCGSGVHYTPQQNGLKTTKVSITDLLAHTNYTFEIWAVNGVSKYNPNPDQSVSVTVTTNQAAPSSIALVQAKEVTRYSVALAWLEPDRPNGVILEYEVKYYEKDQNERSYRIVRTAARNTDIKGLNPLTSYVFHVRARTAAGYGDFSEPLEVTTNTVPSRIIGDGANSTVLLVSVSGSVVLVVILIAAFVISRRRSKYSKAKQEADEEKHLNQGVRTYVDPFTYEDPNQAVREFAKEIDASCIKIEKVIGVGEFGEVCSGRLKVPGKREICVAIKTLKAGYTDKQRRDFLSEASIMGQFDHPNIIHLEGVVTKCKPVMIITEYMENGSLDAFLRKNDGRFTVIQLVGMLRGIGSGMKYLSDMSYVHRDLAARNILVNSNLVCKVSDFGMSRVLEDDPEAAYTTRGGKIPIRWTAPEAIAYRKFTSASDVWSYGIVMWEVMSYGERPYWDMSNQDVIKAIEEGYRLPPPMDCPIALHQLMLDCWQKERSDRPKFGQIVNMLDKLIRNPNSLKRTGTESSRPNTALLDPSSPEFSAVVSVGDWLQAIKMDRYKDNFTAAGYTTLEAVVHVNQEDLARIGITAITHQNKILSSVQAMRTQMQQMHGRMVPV
# [8] = target: Ephrin type-A receptor 5 (Homo sapiens) (UniProt P54756); settings: at 1 µM
# Sequence of Ephrin type-A receptor 5 (Homo sapiens) (P54756 whole entry): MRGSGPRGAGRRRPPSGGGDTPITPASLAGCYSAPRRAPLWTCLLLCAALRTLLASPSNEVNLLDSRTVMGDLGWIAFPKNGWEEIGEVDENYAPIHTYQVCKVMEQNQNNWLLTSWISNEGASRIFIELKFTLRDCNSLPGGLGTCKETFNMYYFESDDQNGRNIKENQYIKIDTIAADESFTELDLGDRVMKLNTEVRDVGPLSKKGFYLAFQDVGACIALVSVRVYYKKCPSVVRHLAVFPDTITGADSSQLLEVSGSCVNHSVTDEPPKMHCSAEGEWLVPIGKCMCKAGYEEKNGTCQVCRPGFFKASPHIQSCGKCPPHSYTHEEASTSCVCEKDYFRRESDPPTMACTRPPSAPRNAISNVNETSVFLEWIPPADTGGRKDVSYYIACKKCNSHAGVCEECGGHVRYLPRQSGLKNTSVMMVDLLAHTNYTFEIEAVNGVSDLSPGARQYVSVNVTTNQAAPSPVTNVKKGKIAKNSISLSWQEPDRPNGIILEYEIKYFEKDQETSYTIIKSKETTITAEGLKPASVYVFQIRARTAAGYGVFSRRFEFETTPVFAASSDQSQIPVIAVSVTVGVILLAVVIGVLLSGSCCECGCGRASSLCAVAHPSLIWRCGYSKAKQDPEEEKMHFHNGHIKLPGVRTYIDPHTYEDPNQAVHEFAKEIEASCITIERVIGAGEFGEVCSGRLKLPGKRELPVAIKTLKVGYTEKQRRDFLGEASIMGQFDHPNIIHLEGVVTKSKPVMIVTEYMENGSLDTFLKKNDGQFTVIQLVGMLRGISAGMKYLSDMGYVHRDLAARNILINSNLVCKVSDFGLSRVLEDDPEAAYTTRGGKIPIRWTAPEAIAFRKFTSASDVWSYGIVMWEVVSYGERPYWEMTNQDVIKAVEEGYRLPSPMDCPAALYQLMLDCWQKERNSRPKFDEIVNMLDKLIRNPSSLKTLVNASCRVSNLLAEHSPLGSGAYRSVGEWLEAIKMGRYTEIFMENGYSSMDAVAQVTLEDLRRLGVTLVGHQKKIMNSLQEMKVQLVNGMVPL
# [9] = target: Ephrin type-A receptor 5 (Homo sapiens) (UniProt P54756); settings: at 10 µM
# [10] = target: Ephrin type-A receptor 7 (Homo sapiens) (UniProt Q15375); settings: at 1 µM
# Sequence of Ephrin type-A receptor 7 (Homo sapiens) (Q15375 28-998 limits assumed): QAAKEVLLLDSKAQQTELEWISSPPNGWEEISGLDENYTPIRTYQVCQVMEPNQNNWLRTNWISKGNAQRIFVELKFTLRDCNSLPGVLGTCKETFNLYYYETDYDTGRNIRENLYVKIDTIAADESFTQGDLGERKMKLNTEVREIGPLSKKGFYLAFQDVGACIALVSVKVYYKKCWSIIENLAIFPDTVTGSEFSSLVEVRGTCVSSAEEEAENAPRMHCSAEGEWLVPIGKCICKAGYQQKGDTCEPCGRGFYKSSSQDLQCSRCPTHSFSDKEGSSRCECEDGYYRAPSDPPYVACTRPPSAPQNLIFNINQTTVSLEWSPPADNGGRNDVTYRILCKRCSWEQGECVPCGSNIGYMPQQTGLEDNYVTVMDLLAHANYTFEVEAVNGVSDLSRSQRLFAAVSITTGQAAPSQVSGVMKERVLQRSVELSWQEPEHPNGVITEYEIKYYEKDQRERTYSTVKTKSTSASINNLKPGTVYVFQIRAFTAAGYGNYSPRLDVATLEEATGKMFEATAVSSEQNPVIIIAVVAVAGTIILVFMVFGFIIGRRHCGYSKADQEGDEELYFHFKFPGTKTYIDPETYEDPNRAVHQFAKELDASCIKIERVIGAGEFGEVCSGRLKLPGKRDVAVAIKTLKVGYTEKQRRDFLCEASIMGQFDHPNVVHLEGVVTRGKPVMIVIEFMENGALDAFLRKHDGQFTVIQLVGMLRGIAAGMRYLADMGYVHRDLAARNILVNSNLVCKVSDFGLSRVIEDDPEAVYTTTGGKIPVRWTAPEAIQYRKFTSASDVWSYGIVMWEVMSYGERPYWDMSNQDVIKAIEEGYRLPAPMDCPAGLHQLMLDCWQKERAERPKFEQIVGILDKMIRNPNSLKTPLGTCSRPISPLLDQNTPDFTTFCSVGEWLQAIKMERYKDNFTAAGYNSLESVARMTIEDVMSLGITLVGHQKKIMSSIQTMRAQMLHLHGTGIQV
# [11] = target: Ephrin type-A receptor 7 (Homo sapiens) (UniProt Q15375); settings: at 10 µM
# [12] = target: T4, Ephrin type-A receptor 8 (Homo sapiens) (UniProt P29322); settings: at 1 µM
# T4 sequence (whole entry): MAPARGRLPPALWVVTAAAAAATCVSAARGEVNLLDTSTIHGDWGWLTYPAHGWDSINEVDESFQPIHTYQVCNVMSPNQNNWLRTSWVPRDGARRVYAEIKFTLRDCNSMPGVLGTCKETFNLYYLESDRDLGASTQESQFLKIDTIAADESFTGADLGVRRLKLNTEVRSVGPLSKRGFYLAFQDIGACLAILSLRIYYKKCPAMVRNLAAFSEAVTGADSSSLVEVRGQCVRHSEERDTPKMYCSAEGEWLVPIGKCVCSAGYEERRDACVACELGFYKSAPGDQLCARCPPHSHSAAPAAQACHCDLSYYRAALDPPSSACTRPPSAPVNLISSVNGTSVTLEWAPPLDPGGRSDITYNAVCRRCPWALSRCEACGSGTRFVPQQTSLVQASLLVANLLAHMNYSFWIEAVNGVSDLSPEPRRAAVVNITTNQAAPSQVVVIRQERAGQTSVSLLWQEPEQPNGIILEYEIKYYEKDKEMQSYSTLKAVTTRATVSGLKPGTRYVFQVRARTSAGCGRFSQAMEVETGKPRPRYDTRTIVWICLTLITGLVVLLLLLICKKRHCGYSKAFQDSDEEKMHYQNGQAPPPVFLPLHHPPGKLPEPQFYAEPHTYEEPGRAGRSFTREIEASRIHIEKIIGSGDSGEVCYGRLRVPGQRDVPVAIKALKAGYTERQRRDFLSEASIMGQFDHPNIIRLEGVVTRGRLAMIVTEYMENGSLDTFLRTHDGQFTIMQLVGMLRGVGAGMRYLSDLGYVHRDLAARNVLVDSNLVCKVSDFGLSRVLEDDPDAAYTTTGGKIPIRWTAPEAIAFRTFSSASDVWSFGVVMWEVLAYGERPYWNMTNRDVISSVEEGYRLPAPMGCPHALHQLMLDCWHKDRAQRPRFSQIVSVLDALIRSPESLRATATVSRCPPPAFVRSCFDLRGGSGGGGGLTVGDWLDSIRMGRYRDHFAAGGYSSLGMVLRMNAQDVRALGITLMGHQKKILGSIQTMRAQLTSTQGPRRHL
# [13] = target: T4, Ephrin type-A receptor 8 (Homo sapiens); settings: at 10 µM
# [14] = target: T5, Dual specificity tyrosine-phosphorylation-regulated kinase 2 (Homo sapiens) (UniProt Q92630); settings: at 1 µM
# T5 sequence (whole entry): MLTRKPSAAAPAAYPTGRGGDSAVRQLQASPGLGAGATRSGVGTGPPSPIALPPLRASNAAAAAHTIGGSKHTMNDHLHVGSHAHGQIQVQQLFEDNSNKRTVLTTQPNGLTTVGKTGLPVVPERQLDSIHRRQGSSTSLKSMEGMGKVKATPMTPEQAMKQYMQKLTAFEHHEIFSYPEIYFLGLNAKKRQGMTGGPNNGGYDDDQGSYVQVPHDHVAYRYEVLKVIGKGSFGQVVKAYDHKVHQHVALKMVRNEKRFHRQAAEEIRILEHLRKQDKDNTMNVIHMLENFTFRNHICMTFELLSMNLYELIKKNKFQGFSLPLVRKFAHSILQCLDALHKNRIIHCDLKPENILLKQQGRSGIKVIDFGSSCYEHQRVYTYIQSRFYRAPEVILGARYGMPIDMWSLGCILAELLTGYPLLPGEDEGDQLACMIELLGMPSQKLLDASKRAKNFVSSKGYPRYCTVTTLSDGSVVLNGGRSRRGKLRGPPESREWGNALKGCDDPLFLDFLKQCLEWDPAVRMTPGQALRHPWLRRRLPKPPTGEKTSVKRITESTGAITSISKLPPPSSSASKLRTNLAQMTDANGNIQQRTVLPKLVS
# [15] = target: T5, Dual specificity tyrosine-phosphorylation-regulated kinase 2 (Homo sapiens); settings: at 10 µM
# [16] = target: T2, Ephrin type-A receptor 1 (Homo sapiens); settings: at 1 µM
# [17] = target: T6, Ephrin type-B receptor 1 (Homo sapiens) (UniProt P54762); settings: at 1 µM
# T6 sequence (whole entry): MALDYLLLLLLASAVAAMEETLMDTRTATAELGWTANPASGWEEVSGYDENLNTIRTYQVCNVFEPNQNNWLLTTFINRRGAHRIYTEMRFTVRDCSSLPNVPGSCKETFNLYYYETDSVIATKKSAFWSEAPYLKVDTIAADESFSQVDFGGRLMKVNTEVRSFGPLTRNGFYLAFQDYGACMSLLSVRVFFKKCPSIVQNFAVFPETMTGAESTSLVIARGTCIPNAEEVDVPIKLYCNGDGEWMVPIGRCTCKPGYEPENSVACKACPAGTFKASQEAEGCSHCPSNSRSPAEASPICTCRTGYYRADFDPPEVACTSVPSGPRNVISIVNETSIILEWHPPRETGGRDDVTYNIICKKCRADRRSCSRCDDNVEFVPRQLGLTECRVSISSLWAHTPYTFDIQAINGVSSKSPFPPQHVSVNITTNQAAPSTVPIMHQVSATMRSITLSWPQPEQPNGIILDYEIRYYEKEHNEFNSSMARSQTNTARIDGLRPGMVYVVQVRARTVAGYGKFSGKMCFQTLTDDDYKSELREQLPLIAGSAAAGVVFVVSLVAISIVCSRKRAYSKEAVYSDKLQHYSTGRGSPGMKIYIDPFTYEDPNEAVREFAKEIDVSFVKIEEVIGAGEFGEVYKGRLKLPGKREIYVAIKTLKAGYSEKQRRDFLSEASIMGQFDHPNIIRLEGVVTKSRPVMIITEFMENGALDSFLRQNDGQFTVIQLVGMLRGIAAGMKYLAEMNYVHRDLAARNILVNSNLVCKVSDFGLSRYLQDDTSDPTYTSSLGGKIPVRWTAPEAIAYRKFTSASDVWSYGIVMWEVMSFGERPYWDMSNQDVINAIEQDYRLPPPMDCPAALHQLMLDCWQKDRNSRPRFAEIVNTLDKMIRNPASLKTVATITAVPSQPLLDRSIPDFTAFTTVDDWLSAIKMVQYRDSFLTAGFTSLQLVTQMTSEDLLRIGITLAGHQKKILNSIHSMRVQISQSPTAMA
# [18] = target: Ephrin type-A receptor 4 (Homo sapiens) (UniProt P54764); settings: at 1 µM
# [19] = target: Epidermal growth factor receptor (Homo sapiens) (UniProt P00533); settings: at 1 µM
# [20] = target: Epidermal growth factor receptor (Homo sapiens) (UniProt P00533); settings: at 10 µM
SMILES,residual activity [1] [%],residual activity [2] [%],residual activity [3] [%],residual activity [4] [%],residual activity [5] [%],residual activity [6] [%],residual activity [7] [%],residual activity [8] [%],residual activity [9] [%],residual activity [10] [%],residual activity [11] [%],residual activity [12] [%],residual activity [13] [%],residual activity [14] [%],residual activity [15] [%],residual activity [16] [%],residual activity [17] [%],residual activity [18] [%],residual activity [19] [%],residual activity [20] [%]
CN(C)CCCn1cc(C2=C(c3c[nH]c4ccccc34)C(=O)NC2=O)c2ccccc21,46,37,102,68,109,82,82,123,103,108,87,120,106,,,,,,,
Cc1cc2ncc(-c3ccccc3)nc2cc1C,95,105,109,97,103,92,,,,99,93,97,98,85,105,96,106,,,
CO[C@H]1C[C@@H]2CC[C@@H](C)[C@@](O)(O2)C(=O)C(=O)N2CCCC[C@H]2C(=O)O[C@H]([C@H](C)C[C@@H]2CC[C@@H](O)[C@H](OC)C2)CC(=O)[C@H](C)/C=C(\C)[C@@H](O)[C@@H](OC)C(=O)[C@H](C)C[C@H](C)/C=C/C=C/C=C/1C,149,65,110,120,103,129,100,112,116,100,92,96,119,99,101,84,101,104,,
C[C@@H](N)[C@H]1CC[C@H](C(=O)Nc2ccncc2)CC1,67,96,96,98,103,97,,84,,96,90,105,108,101,91,101,101,95,,
COc1ccc(C(=O)Nc2sc3c(c2C(N)=O)CCCC3)cc1OC,111,111,109,107,110,89,95,94,108,92,87,107,85,98,90,92,83,112,,
O=C1Nc2cc(Br)ccc2/C1=C1/Nc2ccccc2/C1=N\O,10,92,27,20,25,3,98,37,42,68,20,69,82,,,99,34,109,66,33
c1ccc(-c2n[nH]c3c2oc2ccccc23)cc1,5,99,,,,,,,,96,78,,,83,71,98,99,,,
Nc1ccc2ncnc(NCCc3ccc(Oc4ccccc4)cc3)c2c1,48,87,98,91,95,92,104,110,113,112,100,104,99,103,92,107,114,125,,
